Among the data in PubChem BioAssay (NCATS) are Potency values, retold here.

Results filed as inconclusive are left out. Where a call stands in place of a potency, no number is given. Activity calls are given as the source filed them. Calls follow the shape of the dose curve; as a rule, active = well fitted curve in the direction sought with a large enough effect; inconclusive = small, poorly fitted or top-dose-only effect, or another doubt; inactive = no such curve, though single readings can be large; an effect the other way counts as inactive or inconclusive.
Potency is read from the fitted curve at half-maximal effect.

One test deals with Rap guanine nucleotide exchange factor 3 (Homo sapiens) (UniProt O95398). The test can be described thus: Confirmatory qHTS for antagonist of cAMP-regulated guanine nucleotide exchange factor 3 (EPAC1) (AID 1645880). Also: nearly all actives have a fitted effect of over 55% in size. The note with it: EPAC1 Rap1B-BODIPY-GDP exchange, fluorescence; series mostly up to 115 µM. An outline of the steps: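 Nucleotide exchange uses 100 nM EPAC1, 250 nM RAP1B-BODIPY-GDP and 50 uM GDP, with compounds in a concentration-titration series. After 5 min at room temperature, fluorescence (480 nm ex/540 nm em) is read every 5 min for 30 min. Data are normalized to control ATA and DMSO.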
Chain of Rap guanine nucleotide exchange factor 3 (Homo sapiens) (O95398 whole entry, looked up): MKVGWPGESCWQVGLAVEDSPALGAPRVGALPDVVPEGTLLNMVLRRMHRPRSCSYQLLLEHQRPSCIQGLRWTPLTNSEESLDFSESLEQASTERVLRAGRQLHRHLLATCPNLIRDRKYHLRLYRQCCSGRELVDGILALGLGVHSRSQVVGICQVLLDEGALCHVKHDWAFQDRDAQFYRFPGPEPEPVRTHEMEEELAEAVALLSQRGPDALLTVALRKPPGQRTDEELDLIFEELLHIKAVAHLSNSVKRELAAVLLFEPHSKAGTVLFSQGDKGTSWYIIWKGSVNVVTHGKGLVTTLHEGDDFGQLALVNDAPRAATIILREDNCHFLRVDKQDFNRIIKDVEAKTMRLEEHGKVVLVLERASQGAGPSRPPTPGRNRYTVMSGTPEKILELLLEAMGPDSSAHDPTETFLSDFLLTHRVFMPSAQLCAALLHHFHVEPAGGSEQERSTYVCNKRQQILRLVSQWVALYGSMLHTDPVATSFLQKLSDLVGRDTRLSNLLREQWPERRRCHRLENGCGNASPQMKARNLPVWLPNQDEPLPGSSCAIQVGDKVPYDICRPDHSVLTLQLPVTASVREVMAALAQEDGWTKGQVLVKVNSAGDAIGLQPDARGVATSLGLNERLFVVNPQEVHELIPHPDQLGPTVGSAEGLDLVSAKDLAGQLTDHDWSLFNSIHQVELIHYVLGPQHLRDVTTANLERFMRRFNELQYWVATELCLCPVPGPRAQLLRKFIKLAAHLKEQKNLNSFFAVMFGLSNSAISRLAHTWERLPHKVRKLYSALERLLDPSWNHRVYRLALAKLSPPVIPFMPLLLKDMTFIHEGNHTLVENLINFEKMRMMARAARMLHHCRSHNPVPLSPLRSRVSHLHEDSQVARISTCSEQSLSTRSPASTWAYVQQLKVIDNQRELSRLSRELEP
Regarding `Cn1cccc1/C=C1/C(=O)NC(=S)N(Cc2ccc(F)cc2)C1=O`, the Potency was 31.6 µM (active).

`COc1ccc(N2C(=O)NC(=O)/C(=C/c3ccc([N+](=O)[O-])s3)C2=O)cc1`: the Potency is 33.8 µM (active).

On to `Oc1c(Cl)cccc1Cc1cc(Cl)cc(Cl)c1O`, for which the Potency was 19 µM (active).

On to `CCOC(=O)[C@]12Cc3cc(C)ccc3[C@H]1N(Cc1ccccc1)C(=O)c1ccccc12`, for which the Potency result is “inactive”.

Regarding `CCC(=NCCCO)c1c(O)n(-c2ccc(OC)cc2)c(=O)[nH]c1=O`, the Potency entry was “inactive”.

In the case of `COc1ccc(-n2c(O)c(/C=C/C=Nc3ccccc3)c(=O)[nH]c2=O)cc1`, the Potency entry is “inactive”.

Consider `Cc1cc(/C=C2\C(=O)NC(=O)N(c3ccc(Cl)cc3)C2=O)c(C)n1-c1sc2c(c1C#N)CCCC2`, for which the Potency was 11.2 µM (active).

For the compound `Cc1ccc(C)c(Cn2c(C(=O)O)c(C=O)c3ccccc32)c1`, the Potency result was “inactive”.

Consider `Cc1ccc(CN2CCCN(Cc3ccccc3C)S2(=O)=O)cc1`, for which the Potency entry is “inactive”.

As to `O=C1NC(=O)N(Cc2ccco2)C(=O)/C1=C/C=C/c1ccco1`, the Potency entry was “inactive”.

On to `CCOC(=O)c1cc(CC)sc1/N=C/c1c(O)[nH]c(=S)[nH]c1=O`, for which the Potency entry was “inactive”.

Turning to `Cc1cc(/C=C2/C(=O)NC(=O)N(Cc3ccco3)C2=O)c(C)n1-c1ccccc1O`, the Potency was 44.7 µM (active).

As to `CCN1/C(=C/C=C/C2=[N+](CC)c3ccccc3C2(C)C)C(C)(C)c2ccccc21`, the Potency entry was “inactive”.

With `Cc1ccc(N2C(=O)NC(=O)/C(=C\C=C\c3ccco3)C2=O)cc1C`, the Potency was 33.8 µM (active).

In the case of `CCN(CC)c1ccc(N=Cc2c(O)n(CCC3=CCCCC3)c(=O)[nH]c2=O)cc1`, the Potency was 75.7 µM (active).

Turning to `CN1C(=O)/C(=C/c2cccn2-c2ccc3ccccc3c2)C(=O)NC1=S`, the Potency is 33.8 µM (active).

For `O=Cc1c(C(=O)O)n(Cc2ccc(Cl)cc2)c2ccccc12`, the Potency result is “inactive”.

With `COc1ccc(OCC(=O)N2CCN(CC3CC4C=CC3C4)CC2)cc1` (stereo not given), the Potency entry was “inactive”.

As for `CCc1nc2ccccc2c(=O)n1-c1ccccc1OC`, the Potency result is “inactive”.

Turning to `O=C(c1cc(Cl)cc(Cl)c1)N1Cc2ccccc2-n2nncc2C1`, the Potency result was “inactive”.

As for `COc1ccc(-n2c(O)c(/C=C3\C=Nc4ccc(Br)cc43)c(=O)[nH]c2=O)c(OC)c1`, the Potency was 37.9 µM (active).

On to `COc1ccc(C(=O)C2CN(C)CC2c2ccc(Cl)cc2)cc1` (stereo not given), for which the Potency result was “inactive”.

Turning to `CC(Cc1ccc(O)cc1)NCC(O)c1ccc(O)c(O)c1` (stereo not given), the Potency is 22.4 µM (active).

Turning to `Cc1c(NS(=O)(=O)c2ccccc2)ccc([N+](=O)[O-])c1Cl`, the Potency entry was “inactive”.

Turning to `COC(=O)C1=C(c2ccc3ccccc3c2)C[C@@H]2CC[C@H]1N2C(=O)NC1CC1`, the Potency entry was “inactive”.

Regarding `COC(=O)C1=C(c2cc3ccccc3s2)C[C@@H]2CC[C@H]1N2C(=O)NC1CC1`, the Potency result was “inactive”.

On to `O=c1[nH]c(O)c(C=Nc2ccccc2Sc2ccccc2)c(=O)[nH]1`, for which the Potency entry is “inactive”.

For the compound `Cc1cc(OC(C)C(=O)N[C@H](C(=O)O)c2ccccc2)c2c3c(c(=O)oc2c1)CCC3` (stereo not given in full), the Potency entry is “inactive”.

Take `COCCCn1c(N)c(C(=O)NCCC(C)C)c2nc3ccccc3nc21`: the Potency is 56.2 µM (active).

`O=C1NC(=O)N(Cc2ccc(F)cc2)C(=O)/C1=C\c1ccc([N+](=O)[O-])s1`: the Potency was 12 µM (active).

Turning to `COc1ccc(N=Cc2c(O)n(Cc3ccccc3)c(=S)[nH]c2=O)c(OC)c1`, the Potency entry is “inactive”.

With `Cn1cc(C=C2C(=O)NC(=O)NC2=O)c2ccccc21`, the Potency result is “inactive”.

With `CC[C@@H]1c2ccccc2[C@@H]2CC[C@H]1N2c1ccccc1`, the Potency result was “inactive”.

On to `O=C(O)CC1OCC=C2CN3CCC45C6=CC(=O)C(=O)C([N+](=O)[O-])=C6NC4C1C2CC35` (stereo not given), for which the Potency result was “inactive”.

Take `COC(=O)c1cn(Cc2ccc(F)cc2)c2ccccc12`: the Potency entry was “inactive”.

In the case of `OC1/C(=C/c2ccc(C(F)(F)F)cc2)N2CCC1CC2` (stereo not given), the Potency result is “inactive”.

For the compound `O=C1NC(=S)N(c2ccccc2)C(=O)/C1=C/c1ccco1`, the Potency was 9.53 µM (active).

In the case of `COc1ccc(OC)c(N2C(=O)NC(=O)/C(=C/c3ccc([N+](=O)[O-])s3)C2=O)c1`, the Potency was 7.94 µM (active).

In the case of `COC(=O)c1cn(C(=O)c2cccc3ccccc23)c2ccccc12`, the Potency entry was “inactive”.

Take `CC1=C(O)C(=O)C=C2C1=CC=C1C2(C)CCC2(C)C3CC(C)(C(=O)O)CCC3(C)CCC12C` (stereo not given): the Potency was 33.8 µM (active).

The next test shares this target. The test can be described thus: Confirmatory qHTS for agonist of cAMP-regulated guanine nucleotide exchange factor 3 (EPAC1) (AID 1645881). Also: nearly all actives have a fitted effect of over 75% in size. The note with it: EPAC1 Rap1B BODIPY-GDP exchange fluorescence; series mostly up to 154 µM.
As to `Cn1cccc1/C=C1/C(=O)NC(=S)N(Cc2ccc(F)cc2)C1=O`, the Potency result is “inactive”.

For the compound `COc1ccc(N2C(=O)NC(=O)/C(=C/c3ccc([N+](=O)[O-])s3)C2=O)cc1`, the Potency result is “inactive”.

`Oc1c(Cl)cccc1Cc1cc(Cl)cc(Cl)c1O`: the Potency result is “inactive”.

In the case of `CCOC(=O)[C@]12Cc3cc(C)ccc3[C@H]1N(Cc1ccccc1)C(=O)c1ccccc12`, the Potency entry was “inactive”.

With `CCC(=NCCCO)c1c(O)n(-c2ccc(OC)cc2)c(=O)[nH]c1=O`, the Potency result is “inactive”.

As for `COc1ccc(-n2c(O)c(/C=C/C=Nc3ccccc3)c(=O)[nH]c2=O)cc1`, the Potency is 100 µM (active).

On to `Cc1cc(/C=C2\C(=O)NC(=O)N(c3ccc(Cl)cc3)C2=O)c(C)n1-c1sc2c(c1C#N)CCCC2`, for which the Potency entry is “inactive”.

`Cc1ccc(C)c(Cn2c(C(=O)O)c(C=O)c3ccccc32)c1`: the Potency entry was “inactive”.

For the compound `Cc1ccc(CN2CCCN(Cc3ccccc3C)S2(=O)=O)cc1`, the Potency result is “inactive”.

`O=C1NC(=O)N(Cc2ccco2)C(=O)/C1=C/C=C/c1ccco1`: the Potency entry was “inactive”.

In the case of `CCOC(=O)c1cc(CC)sc1/N=C/c1c(O)[nH]c(=S)[nH]c1=O`, the Potency is 100 µM (active).

Turning to `Cc1cc(/C=C2/C(=O)NC(=O)N(Cc3ccco3)C2=O)c(C)n1-c1ccccc1O`, the Potency result was “inactive”.

Consider `CCN1/C(=C/C=C/C2=[N+](CC)c3ccccc3C2(C)C)C(C)(C)c2ccccc21`, for which the Potency is 56.2 µM (active).

Take `Cc1ccc(N2C(=O)NC(=O)/C(=C\C=C\c3ccco3)C2=O)cc1C`: the Potency result is “inactive”.

For `CCN(CC)c1ccc(N=Cc2c(O)n(CCC3=CCCCC3)c(=O)[nH]c2=O)cc1`, the Potency result was “inactive”.

For `CN1C(=O)/C(=C/c2cccn2-c2ccc3ccccc3c2)C(=O)NC1=S`, the Potency entry was “inactive”.

Turning to `O=Cc1c(C(=O)O)n(Cc2ccc(Cl)cc2)c2ccccc12`, the Potency entry was “inactive”.

In the case of `COc1ccc(OCC(=O)N2CCN(CC3CC4C=CC3C4)CC2)cc1` (stereo not given), the Potency result is “inactive”.

`CCc1nc2ccccc2c(=O)n1-c1ccccc1OC`: the Potency result was “inactive”.

In the case of `O=C(c1cc(Cl)cc(Cl)c1)N1Cc2ccccc2-n2nncc2C1`, the Potency entry was “inactive”.

With `COc1ccc(-n2c(O)c(/C=C3\C=Nc4ccc(Br)cc43)c(=O)[nH]c2=O)c(OC)c1`, the Potency entry was “inactive”.

`COc1ccc(C(=O)C2CN(C)CC2c2ccc(Cl)cc2)cc1` (stereo not given): the Potency entry was “inactive”.

With `CC(Cc1ccc(O)cc1)NCC(O)c1ccc(O)c(O)c1` (stereo not given), the Potency entry was “inactive”.

Turning to `Cc1c(NS(=O)(=O)c2ccccc2)ccc([N+](=O)[O-])c1Cl`, the Potency result was “inactive”.

As to `COC(=O)C1=C(c2ccc3ccccc3c2)C[C@@H]2CC[C@H]1N2C(=O)NC1CC1`, the Potency result is “inactive”.

With `COC(=O)C1=C(c2cc3ccccc3s2)C[C@@H]2CC[C@H]1N2C(=O)NC1CC1`, the Potency result is “inactive”.

Turning to `O=c1[nH]c(O)c(C=Nc2ccccc2Sc2ccccc2)c(=O)[nH]1`, the Potency result is “inactive”.

Turning to `Cc1cc(OC(C)C(=O)N[C@H](C(=O)O)c2ccccc2)c2c3c(c(=O)oc2c1)CCC3` (stereo not given in full), the Potency entry is “inactive”.

Turning to `COCCCn1c(N)c(C(=O)NCCC(C)C)c2nc3ccccc3nc21`, the Potency entry was “inactive”.

Consider `O=C1NC(=O)N(Cc2ccc(F)cc2)C(=O)/C1=C\c1ccc([N+](=O)[O-])s1`, for which the Potency result is “inactive”.

Consider `COc1ccc(N=Cc2c(O)n(Cc3ccccc3)c(=S)[nH]c2=O)c(OC)c1`, for which the Potency was 79.4 µM (active).

Consider `Cn1cc(C=C2C(=O)NC(=O)NC2=O)c2ccccc21`, for which the Potency is 79.4 µM (active).

As for `CC[C@@H]1c2ccccc2[C@@H]2CC[C@H]1N2c1ccccc1`, the Potency result was “inactive”.

`O=C(O)CC1OCC=C2CN3CCC45C6=CC(=O)C(=O)C([N+](=O)[O-])=C6NC4C1C2CC35` (stereo not given): the Potency entry was “inactive”.

In the case of `COC(=O)c1cn(Cc2ccc(F)cc2)c2ccccc12`, the Potency entry was “inactive”.

On to `OC1/C(=C/c2ccc(C(F)(F)F)cc2)N2CCC1CC2` (stereo not given), for which the Potency entry is “inactive”.

Take `O=C1NC(=S)N(c2ccccc2)C(=O)/C1=C/c1ccco1`: the Potency entry is “inactive”.

With `COc1ccc(OC)c(N2C(=O)NC(=O)/C(=C/c3ccc([N+](=O)[O-])s3)C2=O)c1`, the Potency result was “inactive”.

On to `COC(=O)c1cn(C(=O)c2cccc3ccccc23)c2ccccc12`, for which the Potency entry was “inactive”.

Take `CC1=C(O)C(=O)C=C2C1=CC=C1C2(C)CCC2(C)C3CC(C)(C(=O)O)CCC3(C)CCC12C` (stereo not given): the Potency result was “inactive”.
